From the supplement of paper PMC10849652
Targets with a hit are over-represented here; the source holds about 8,800 in all. About 0.5% of all pairs of compound and target were hits. Unmarked numbers belong to inactive results.

These targets were tested with NCC(=O)Nc1ccc(-n2nc(C(F)(F)F)cc2-c2ccc3c(ccc4ccccc43)c2)cc1 (assay: log2 fold change, soluble protein after heating vs DMSO (PISA); higher = thermal stabilisation; K562 lysate, 10 uM; active = over 0.2 and 3.5 SD of the protein, either way, in both replicates (recomputed)).
In short: (§1)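 Soluble protein was defined as the supernatant remaining after 21,000xg for 90 min, following pooling of heated aliquots and adjustment to 0.5% NP-40 at 4°C. Before that, crude K562 extract at 1 mg/mL protein in PBS pH 7.4 with 1 mM MgCl2 was treated with 10 μM compound for 30 min and heated for 3 min across 48°C-58°C. Quantification used TMTpro 16plex LC-MS/MS with channel sums equalised, and values are log-two fold changes in thermal stability relative to solvent controls from duplicates.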

Chain of UniProt Q13362 (Q13362 whole entry, looked up): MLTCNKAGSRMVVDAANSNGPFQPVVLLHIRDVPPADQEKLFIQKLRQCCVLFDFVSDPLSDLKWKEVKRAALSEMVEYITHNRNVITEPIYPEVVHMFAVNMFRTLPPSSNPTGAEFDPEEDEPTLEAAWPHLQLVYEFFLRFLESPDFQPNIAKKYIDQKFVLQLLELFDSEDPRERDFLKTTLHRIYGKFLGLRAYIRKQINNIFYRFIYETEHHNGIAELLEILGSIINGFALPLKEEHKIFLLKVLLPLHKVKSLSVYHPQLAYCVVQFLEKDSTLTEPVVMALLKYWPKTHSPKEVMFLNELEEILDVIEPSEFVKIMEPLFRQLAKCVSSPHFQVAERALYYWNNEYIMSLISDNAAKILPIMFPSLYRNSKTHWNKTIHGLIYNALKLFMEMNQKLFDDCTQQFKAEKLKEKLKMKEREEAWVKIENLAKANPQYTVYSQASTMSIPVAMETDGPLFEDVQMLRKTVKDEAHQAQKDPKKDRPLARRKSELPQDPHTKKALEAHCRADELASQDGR
Chain of UniProt O94913 (O94913 whole entry, looked up): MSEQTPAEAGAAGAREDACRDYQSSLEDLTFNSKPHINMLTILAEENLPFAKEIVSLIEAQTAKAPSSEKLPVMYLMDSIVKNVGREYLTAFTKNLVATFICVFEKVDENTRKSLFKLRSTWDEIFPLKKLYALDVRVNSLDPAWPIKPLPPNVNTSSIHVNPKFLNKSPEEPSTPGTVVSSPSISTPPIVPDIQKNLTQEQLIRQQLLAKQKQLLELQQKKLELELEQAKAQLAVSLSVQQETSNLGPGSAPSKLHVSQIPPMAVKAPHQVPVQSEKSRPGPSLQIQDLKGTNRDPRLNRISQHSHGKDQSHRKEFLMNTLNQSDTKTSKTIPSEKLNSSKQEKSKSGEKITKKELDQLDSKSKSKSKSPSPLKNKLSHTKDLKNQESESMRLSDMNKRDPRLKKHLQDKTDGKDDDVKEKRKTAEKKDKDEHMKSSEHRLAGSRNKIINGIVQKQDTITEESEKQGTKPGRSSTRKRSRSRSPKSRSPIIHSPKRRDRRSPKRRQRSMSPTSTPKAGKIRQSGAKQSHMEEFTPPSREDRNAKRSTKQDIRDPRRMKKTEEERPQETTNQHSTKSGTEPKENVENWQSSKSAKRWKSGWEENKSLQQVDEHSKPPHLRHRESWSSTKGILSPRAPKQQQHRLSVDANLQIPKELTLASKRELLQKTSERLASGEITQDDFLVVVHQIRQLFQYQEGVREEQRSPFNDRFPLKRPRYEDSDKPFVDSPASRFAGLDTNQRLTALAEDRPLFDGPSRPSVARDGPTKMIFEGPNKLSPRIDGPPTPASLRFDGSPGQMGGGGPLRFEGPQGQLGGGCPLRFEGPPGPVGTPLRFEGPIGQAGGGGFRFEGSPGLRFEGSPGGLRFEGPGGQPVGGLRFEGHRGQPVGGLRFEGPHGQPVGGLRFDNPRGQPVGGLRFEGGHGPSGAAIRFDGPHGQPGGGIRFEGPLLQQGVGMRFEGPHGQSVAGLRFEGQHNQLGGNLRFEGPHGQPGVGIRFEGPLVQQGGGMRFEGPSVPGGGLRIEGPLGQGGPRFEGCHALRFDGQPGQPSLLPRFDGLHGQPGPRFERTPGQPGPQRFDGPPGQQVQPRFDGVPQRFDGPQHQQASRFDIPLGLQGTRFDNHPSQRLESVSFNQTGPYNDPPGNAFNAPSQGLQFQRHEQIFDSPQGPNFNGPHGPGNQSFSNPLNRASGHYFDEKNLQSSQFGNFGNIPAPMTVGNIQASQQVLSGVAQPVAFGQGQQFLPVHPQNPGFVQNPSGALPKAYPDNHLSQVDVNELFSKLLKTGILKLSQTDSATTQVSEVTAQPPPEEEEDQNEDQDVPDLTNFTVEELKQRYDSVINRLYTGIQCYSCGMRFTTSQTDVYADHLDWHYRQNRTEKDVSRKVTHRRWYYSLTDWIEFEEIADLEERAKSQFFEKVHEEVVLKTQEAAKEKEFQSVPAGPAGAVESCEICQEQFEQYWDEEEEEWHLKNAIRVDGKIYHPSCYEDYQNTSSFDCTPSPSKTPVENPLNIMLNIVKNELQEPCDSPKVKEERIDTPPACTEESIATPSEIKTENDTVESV
Chain of UniProt Q16512 (Q16512 whole entry, looked up): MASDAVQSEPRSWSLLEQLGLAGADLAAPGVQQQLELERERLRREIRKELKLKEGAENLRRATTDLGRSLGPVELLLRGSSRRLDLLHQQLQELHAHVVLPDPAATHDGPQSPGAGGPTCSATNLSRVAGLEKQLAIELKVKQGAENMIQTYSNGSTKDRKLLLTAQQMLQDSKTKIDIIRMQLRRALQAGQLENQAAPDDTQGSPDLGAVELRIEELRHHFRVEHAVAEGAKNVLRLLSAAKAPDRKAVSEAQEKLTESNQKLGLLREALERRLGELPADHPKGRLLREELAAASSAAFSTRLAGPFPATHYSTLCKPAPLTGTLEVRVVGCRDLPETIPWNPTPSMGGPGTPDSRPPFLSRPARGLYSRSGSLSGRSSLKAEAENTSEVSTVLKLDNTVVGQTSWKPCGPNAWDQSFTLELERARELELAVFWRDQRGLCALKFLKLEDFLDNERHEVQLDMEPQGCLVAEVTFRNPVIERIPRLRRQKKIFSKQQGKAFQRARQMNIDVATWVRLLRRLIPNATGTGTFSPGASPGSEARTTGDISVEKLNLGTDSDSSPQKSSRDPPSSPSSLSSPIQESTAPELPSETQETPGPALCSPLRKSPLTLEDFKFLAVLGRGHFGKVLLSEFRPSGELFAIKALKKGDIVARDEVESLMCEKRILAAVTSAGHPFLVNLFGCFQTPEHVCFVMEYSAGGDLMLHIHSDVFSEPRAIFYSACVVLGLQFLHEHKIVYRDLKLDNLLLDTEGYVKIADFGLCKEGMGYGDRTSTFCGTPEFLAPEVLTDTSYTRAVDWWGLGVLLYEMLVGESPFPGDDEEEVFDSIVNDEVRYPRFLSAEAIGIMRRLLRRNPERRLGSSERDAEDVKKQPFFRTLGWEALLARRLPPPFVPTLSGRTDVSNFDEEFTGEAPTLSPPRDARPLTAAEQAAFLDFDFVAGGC
Chain of UniProt Q16378 (Q16378 whole entry, looked up): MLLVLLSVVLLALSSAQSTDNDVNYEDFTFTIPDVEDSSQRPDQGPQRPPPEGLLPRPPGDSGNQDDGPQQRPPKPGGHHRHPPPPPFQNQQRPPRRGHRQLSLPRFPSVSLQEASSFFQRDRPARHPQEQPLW
Chain of UniProt O15031 (O15031 whole entry, looked up): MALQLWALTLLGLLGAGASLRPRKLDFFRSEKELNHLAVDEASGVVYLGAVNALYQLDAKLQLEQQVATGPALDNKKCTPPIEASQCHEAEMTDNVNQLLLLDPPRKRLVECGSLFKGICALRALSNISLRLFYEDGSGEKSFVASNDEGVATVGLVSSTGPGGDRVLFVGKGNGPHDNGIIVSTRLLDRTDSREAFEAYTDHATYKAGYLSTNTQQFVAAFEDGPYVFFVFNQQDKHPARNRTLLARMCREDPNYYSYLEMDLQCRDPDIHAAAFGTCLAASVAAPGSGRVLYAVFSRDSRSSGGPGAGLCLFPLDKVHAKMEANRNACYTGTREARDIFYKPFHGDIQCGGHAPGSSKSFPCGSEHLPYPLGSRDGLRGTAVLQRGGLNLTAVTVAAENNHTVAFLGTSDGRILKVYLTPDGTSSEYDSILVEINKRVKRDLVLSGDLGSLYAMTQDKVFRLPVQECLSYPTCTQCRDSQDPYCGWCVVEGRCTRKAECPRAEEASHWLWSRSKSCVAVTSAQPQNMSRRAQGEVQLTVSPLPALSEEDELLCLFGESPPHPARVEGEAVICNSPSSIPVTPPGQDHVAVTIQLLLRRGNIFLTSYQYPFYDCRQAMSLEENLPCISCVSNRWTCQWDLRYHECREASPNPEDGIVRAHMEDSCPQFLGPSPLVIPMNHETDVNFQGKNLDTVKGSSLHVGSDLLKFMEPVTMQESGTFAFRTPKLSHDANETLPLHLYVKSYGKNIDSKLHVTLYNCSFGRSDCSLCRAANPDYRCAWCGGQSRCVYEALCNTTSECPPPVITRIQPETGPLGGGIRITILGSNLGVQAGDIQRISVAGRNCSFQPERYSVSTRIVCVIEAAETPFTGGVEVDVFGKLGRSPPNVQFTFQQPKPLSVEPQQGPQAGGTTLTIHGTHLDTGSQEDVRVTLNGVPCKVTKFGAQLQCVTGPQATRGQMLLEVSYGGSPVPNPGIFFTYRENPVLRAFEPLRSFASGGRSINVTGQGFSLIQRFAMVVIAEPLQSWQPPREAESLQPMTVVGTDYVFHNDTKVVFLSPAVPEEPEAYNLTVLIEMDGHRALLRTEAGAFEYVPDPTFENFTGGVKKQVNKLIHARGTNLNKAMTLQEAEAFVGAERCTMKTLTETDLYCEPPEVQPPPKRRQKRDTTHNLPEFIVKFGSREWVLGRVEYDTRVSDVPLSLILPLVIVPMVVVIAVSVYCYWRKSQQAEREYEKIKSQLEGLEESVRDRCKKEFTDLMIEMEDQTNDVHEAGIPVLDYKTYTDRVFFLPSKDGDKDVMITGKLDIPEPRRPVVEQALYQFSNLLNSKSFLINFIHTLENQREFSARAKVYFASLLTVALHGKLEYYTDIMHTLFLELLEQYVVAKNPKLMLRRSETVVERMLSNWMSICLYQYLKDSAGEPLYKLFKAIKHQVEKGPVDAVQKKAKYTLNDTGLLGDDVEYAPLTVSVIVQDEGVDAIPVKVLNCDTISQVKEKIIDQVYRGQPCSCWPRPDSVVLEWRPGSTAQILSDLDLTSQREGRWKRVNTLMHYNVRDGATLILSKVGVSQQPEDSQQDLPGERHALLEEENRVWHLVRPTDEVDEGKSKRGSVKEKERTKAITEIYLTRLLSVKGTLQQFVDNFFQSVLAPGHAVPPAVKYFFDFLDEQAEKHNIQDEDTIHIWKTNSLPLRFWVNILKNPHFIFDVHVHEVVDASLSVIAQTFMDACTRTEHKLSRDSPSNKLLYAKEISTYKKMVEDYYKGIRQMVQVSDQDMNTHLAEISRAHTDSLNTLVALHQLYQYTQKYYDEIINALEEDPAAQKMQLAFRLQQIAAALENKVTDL

Target | log2 fold change
PPP2R5C isoform 4 (UniProt Q13362) | 0.075
POLD1 (UniProt P28340) | 0.016
PLXNB2 (UniProt O15031) | 0.003
PIKFYVE (UniProt Q9Y2I7) | 0.031
PTGES2 (UniProt Q9H7Z7) | -0.175
PNPLA4 (UniProt P41247) | -0.012
PCBP2 (UniProt F8W0G4) | 0.083
PHKA1 (UniProt P46020) | 0.002
PPP1R14C (UniProt Q8TAE6) | -0.061
PKN1 isoform 2 (UniProt Q16512) | 0.002
PFN3 (UniProt P60673) | 0.158
PGPEP1 (UniProt Q9NXJ5) | 0
PHGDH (UniProt O43175) | 0.023
PTK2B (UniProt Q14289) | 0.016
PDPK1 (UniProt O15530) | -0.056
PCF11 (UniProt O94913) | 0.043
PPP2R3C (UniProt Q969Q6) | -0.019
PHF14 (UniProt O94880) | -0.062
PDE4DIP (UniProt E9PS60) | 0.002
PRR4 (UniProt Q16378) | 0.009
PHKA2 (UniProt P46019) | 0.017
PHC1 (UniProt P78364) | 0.042

What follows are targets tested with O=C(CCCCCCC(=O)Nc1ccccc1)NO [vorinostat] in the same assay as above.
In short: as §1

Target | log2 fold change
POM121C (UniProt A8CG34) | 0.077
PPP2R5C isoform 4 (UniProt Q13362) | 0.082
POLD1 (UniProt P28340) | -0.245 (active)
PLXNB2 (UniProt O15031) | 0.033
PIKFYVE (UniProt Q9Y2I7) | -0.476 (active)
PTGES2 (UniProt Q9H7Z7) | -0.197
PPME1 (UniProt Q9Y570) | -0.673 (active)
PPP1R11 (UniProt O60927) | -0.31 (active)
PTK2 isoform 2 (UniProt Q05397) | -0.056
PCBP2 (UniProt F8W0G4) | -0.058
PICALM (UniProt H0YCY1) | 0.202
PHKA1 (UniProt P46020) | -0.223 (active)
PCBP2 (UniProt F8VRH0) | -0.982 (active)
PLXND1 (UniProt Q9Y4D7) | -0.132
PIP5K1A (UniProt Q99755) | -0.014
PKN1 isoform 2 (UniProt Q16512) | -0.131
NA (UniProt Q4G0T1) | -0.027
PGPEP1 (UniProt Q9NXJ5) | -0.526 (active)
PRADC1 (UniProt Q9BSG0) | 0.07
PHGDH (UniProt O43175) | -0.939 (active)
PTK2B (UniProt Q14289) | -0.339 (active)
PDPK1 (UniProt O15530) | -0.246
PCF11 (UniProt O94913) | -0.339 (active)
PPP2R3C (UniProt Q969Q6) | -0.362
PDE4DIP (UniProt E9PS60) | -0.157
PRR4 (UniProt Q16378) | 0.229
PHKA2 (UniProt P46019) | -0.29 (active)
PYGO2 (UniProt Q9BRQ0) | 0.151
